Assay outcomes as filed in PubChem BioAssay.
S-ASM inh = blocks human secretory acid sphingomyelinase. placental ASM, HMU-PC fluorogenic substrate, 60 min. Potency, µM (top dose mostly 57.5 µM), for the others: top-dose activity change, negative = inhibition, most hits filed as inhibitors. 0.006% of 340,000 active. AID 504937; further: potency means the concentration at half of the fitted maximal effect
Target sequence (P17405 47-631 limits assumed): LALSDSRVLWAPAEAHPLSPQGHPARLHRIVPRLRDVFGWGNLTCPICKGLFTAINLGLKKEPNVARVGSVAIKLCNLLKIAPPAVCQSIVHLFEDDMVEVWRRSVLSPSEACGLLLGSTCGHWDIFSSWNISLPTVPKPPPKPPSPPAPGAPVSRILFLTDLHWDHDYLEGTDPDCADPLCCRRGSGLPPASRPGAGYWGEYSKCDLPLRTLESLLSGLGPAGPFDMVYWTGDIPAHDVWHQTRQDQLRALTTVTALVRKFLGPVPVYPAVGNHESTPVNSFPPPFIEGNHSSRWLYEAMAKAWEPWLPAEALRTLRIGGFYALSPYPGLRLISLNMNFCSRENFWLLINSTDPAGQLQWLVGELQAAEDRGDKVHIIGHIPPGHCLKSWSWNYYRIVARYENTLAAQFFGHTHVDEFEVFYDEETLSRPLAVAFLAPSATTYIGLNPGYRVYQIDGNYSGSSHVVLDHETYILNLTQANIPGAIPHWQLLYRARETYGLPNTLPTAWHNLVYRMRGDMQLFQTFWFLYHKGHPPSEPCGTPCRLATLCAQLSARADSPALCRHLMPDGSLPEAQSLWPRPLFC
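qHTS format. ASM enzyme prepared from human placenta hydrolyses the fluorogenic substrate HMU-PC0 (9 uM final) over 60 min at 37 °C after a 10 min compound preincubation.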
USP2a block = inhibitors of human ubiquitin-specific protease USP2a | USP2 core, Ub-CHOP2 coupled fluorogenic reporter, 485/531 | Potency, µM (series often up to 38.3 µM), for the others: top-dose activity change, negative = inhibition, actives largely listed as inhibitors | 0.01% of 330,000 active | AID 463254;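 further: potency means the concentration at half of the fitted maximal effect; plate controls were DMSO wells for no effect and full inhibition by NEM control for full effect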
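Deubiquitinase activity read as fluorescence (485/531 nm) after Ub-CHOP2 cleavage activates the enterokinase reporter on its substrate; USP2 core 10nM, Ub-CHOP2 and substrate 25nM each, 30min compound preincubation then 60min RT; data normalized to NEM, curves fitted.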
CCT modulator = cytosolic chaperonin activity modulation | purified chaperonin ATPase assay, HTRF ADP detection, 30 min | activity change, % (no concentration beside the values), hits read low | 0.3% of 360,000 active | AID 651819; in the data active means activity change below about -30%; further: on the % scale 0 is the no-effect control and ±100 the full control effect
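We incubate TRiC, 40 or 20 nM final, with library compounds at 76 uM and 10 uM ATP for 30 min at 37 °C. ADP formed is detected with Transcreener HTRF reagents after 30 min at room temperature.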
MmCpn inh = M. maripaludis TRiC chaperonin inhibition; AID 504842; purified Mm-Cpn ATPase, ADP Transcreener TR-FRET; 0.031% of 330,000 active; Potency, µM (titrated, usually from 76.9 µM), for inactives: at the highest dose activity, negative = inhibition, hits mostly inhibitors; further: potency means the concentration at half of the fitted maximal effect; on the % scale 0 is the no-effect control and ±100 the full control effect; nearly all actives have a fitted effect of over 80% in size
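ATP (10 uM final) was added to archaeal chaperonin (25 nM final) after 10 min exposure to test compound at 37°C; after 30 min further incubation, ADP was detected by competitive TR-FRET.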
An asterisk follows results filed as active; ? = inconclusive; . = not tested or not shown. An excerpt weighted towards active compounds, which were near 0.3% of everything screened. Unless noted, the call rests on the fitted dose curve; in most records, active means well fitted curve in the direction sought with a large enough effect; inconclusive means small, poorly fitted or top-dose-only effect, or another doubt; inactive means no such curve, though single readings can be large; an effect the other way counts as inactive or inconclusive.

SMILES	S-ASM inh	USP2a block	CCT modulator	MmCpn inh
CCCC(C)c1nc(C(N)=O)c2[nH]c(=O)n(-c3ccc(OC)cc3OC)c2n1 (stereo unspecified)	0%	3%	-78*	0%
COc1cccc(NC(=O)C(OC(=O)/C=C/c2ccc3c(c2)OCO3)c2ccccc2)c1 (stereo unspecified)	-3%	1%	-3	-17%
Cc1nc(N2CCOCC2)[nH]c(=O)c1[N+](=O)[O-]	-2%	0%	0	3%
COc1ccccc1NC(=O)COC(=O)C12CC3CC(CC(Cl)(C3)C1)C2	-9%	0%	-3	0%
Nc1c(Cl)cc2c(c1Br)Cc1ccccc1-2	0%	.	-3	.
O=C(NCCN1CCCCC1)Nc1cccc(C(F)(F)F)c1	-2%	1%	0	-7%
CC(C)c1ccc(N(CC(=O)N2CCN(Cc3ccccc3)CC2)S(C)(=O)=O)cc1	6%	0%	-95*	-2%
COc1ccccc1NC(=O)Nc1nc(C(N)Cc2ccccc2)cs1 (stereo unspecified)	.	.	-30*	.
COc1ccc(C2C3=C(NCCN=C3c3ccccc3)C(=O)N2c2ccccc2)c(OC)c1 (stereo unspecified)	0%	-7%	-60*	-3%
CCCn1cc(S(=O)(=O)c2ccc(C)cc2)c(=O)c2cc(OC)ccc21	32%	0%	3	1%
CCOC(=O)c1ccc(N2C(=O)CC(N3CCN(Cc4ccccc4)CC3)C2=O)cc1 (stereo unspecified)	1%	3%	-2	1%
CCN(CC)S(=O)(=O)c1ccc(C)c(NC(=O)COc2ccc(Cl)cc2Br)c1	-1%	0%	-56*	2%
O=C(CN(C(=O)c1csnn1)c1cccc(C(F)(F)F)c1)NC1CCCC1	3%	0%	-1	-2%
Cc1ccccc1C(=O)NN1C(=O)CSC1=S	.	2%	-1	-19%
Cn1c(C(=O)NCc2cccs2)cc2c(=O)n(C)c3ccccc3c21	25%	-2%	1	0%
Nc1ncnc2c1ncn2CCOc1ccccc1	2%	4%	-31*	1%
Cc1ccc2cc(C3CC(c4ccco4)=NN3C(=O)CCCC(=O)O)c(Cl)nc2c1 (stereo unspecified)	-1%	-3%	0	0%
COc1ccc(C(=O)Nc2ccnn2C2CCN(Cc3ccccn3)CC2)cc1	8%	3%	-35*	-1%
COc1ccc2ncc(S(=O)(=O)c3ccccc3)c(N3CCN(c4ccccc4)CC3)c2c1	-9%	0%	-2	?
Cc1cccc(-n2c(O)c(/C=N/NC(=O)c3ccccc3Cl)c3ccccc3c2=O)n1	40%	4%	-46*	-2%
COc1ccc(C(CNC(=O)c2cccc(S(=O)(=O)Nc3ccccc3OC)c2)N2CCCC2)cc1 (stereo unspecified)	.	1%	-51*	0%
CC(=O)Nc1cc(-c2cccc(C(=O)NCCN(C)C)c2)cn2c(-c3ccccc3)cnc12	.	.	-38*	.
CN(C)S(=O)(=O)c1ccc(NC(=O)c2ccc([N+](=O)[O-])cc2)cc1	-4%	11%	-2	2%
O=C(CSc1ccc(Br)c2cccc(Cl)c12)Nc1ccc(S(=O)(=O)Nc2nccs2)cc1	-11%	?	-37*	?
CC(=O)c1ccc2c(c1)C1C=CCC1C(C(=O)O)N2 (stereo unspecified)	-28%	11µM*	-2	-3%
SMILES	S-ASM inh	USP2a block	CCT modulator	MmCpn inh
CCOc1ccccc1CNS(=O)(=O)c1ccc2c(c1)C(C)(C)C(=O)N2C	1%	0%	0	1%
COc1ccc(C(=O)NC(C)C2CC3CCC2C3)cc1 (stereo unspecified)	-1%	-2%	0	-2%
COc1ccc(Nc2c3c(nc4ccccc24)CCCC3)cc1OC	2%	-4%	0	-14%
COc1ccc2cc(C3(C)NC(=O)N(CC(=O)NCC(F)(F)F)C3=O)ccc2c1 (stereo unspecified)	-1%	0%	-33*	1%
O=C1NC(=Nc2ccccc2)S/C1=C\C=C\c1ccco1	-10%	5.6µM*	2	-2%
O=c1[nH]cc(CCCc2ccccc2)c(=O)[nH]1	.	.	-49*	.
COc1ccccc1NC(=O)Nc1cccc(C(=O)O)c1	-1%	-1%	-50*	2%
COC(=O)c1ccccc1NC(=O)COc1ccccc1[N+](=O)[O-]	-3%	-4%	-4	-1%
COc1cccc(-c2cnc3c(NC(C)=O)cc(-c4ccc(C(=O)NC5CC5)cc4)cn23)c1	.	.	-35*	.
COc1ccc(/C=C(\C)C(=O)c2c(C)cc(C)[nH]c2=O)cc1	-7%	.	2	.
CN(C)CCOCCP(=O)(c1ccccc1)c1ccccc1	1%	10µM*	-1	?
CN(C(=O)COc1cc(=O)n(C)c2ccccc12)c1cccc(Cl)c1	-2%	-5%	-1	-2%
O=C(c1ccco1)N1CCC(c2nc(-c3ccc(F)cc3)no2)CC1	1%	1%	-35*	4%
O=C(COC(=O)c1cccc(OC(F)F)c1)NC(=O)NC1CCCCC1	.	-1%	0	2%
Cc1nc2cc(-c3ccccc3)sc2c(=O)n1N	0%	7%	-31*	2%
COc1ccc(OC)c2sc(N(CCN(C)C)C(=O)c3cc(Cl)sc3Cl)nc12	-2%	2%	1	-2%
O=C(COC(=O)c1ccc(F)cc1Cl)NC1CC1	.	.	-50*	.
Cc1cc(-c2ccc(C)c(S(=O)(=O)N3CC(=O)Nc4ccccc43)c2)on1	0%	2%	-35*	0%
CC(NC(=O)C1CCCC1)C1CC2CCC1C2 (stereo unspecified)	-1%	-13%	-41*	0%
CCC(=O)Nc1ccc(C(=O)n2nc(C)cc2C)cc1	2%	-1%	0	3%
CC1CC(C)CN(CCCNS(=O)(=O)c2ccc3c(c2)CCN3C(=O)C2CC2)C1 (stereo unspecified)	-2%	2%	2	3%
CC(C)Sc1nc2c(cnn2-c2ccccc2)c(=O)[nH]1	-2%	2%	-47*	0%
O=S(=O)(Nc1ccccn1)c1ccc(-n2cccn2)cc1	4%	1%	-82*	1%
COc1ccccc1NC(=O)c1cc2c(CO)cnc(C)c2oc1=Nc1ccc(OC)c(OC)c1	-19%	0%	3	0%
CCc1nc(C(N)=O)c2[nH]c(=O)n(-c3ccc(OC)cc3OC)c2n1	1%	0%	-3	0%
SMILES	S-ASM inh	USP2a block	CCT modulator	MmCpn inh
COc1ccc(Cc2nnc(SCC(=O)c3ccc4c(c3)NC(=O)CO4)o2)cc1	-1%	2%	1	-23%
CCN(CC)C(=O)Cn1cc(C(=O)C(=O)N(C)C2CCN(C)CC2)c2ccccc21	7%	1%	-90*	1%
Cc1ccc(C(=O)O/N=C/c2ccc3c(c2)OCO3)cc1	1%	-1%	-1	-1%
O=C(Nc1ccc(OCc2ccccc2)cc1)c1cccc([N+](=O)[O-])c1	1%	-4%	-46*	2%
COc1ccc(C(CNC(=O)c2cccc(S(=O)(=O)Nc3ccccc3OC)c2)N2CCCCC2)cc1 (stereo unspecified)	.	.	3	.
COc1ccc(/C=N/NC(=O)c2[nH]c3ccc(Cl)cc3c2-c2ccccc2)c(C(=O)O)c1OC	14µM*	3%	-4	-2%
N#Cc1cc(S(=O)(=O)N2CCOCC2)ccc1N1CCOCC1	-2%	1%	2	0%
